# Screens from PubChem BioAssay.
# Only a sample is shown.
# aSyn UTR act = Activators working through SNCA 5'UTR binding (MLPCN); alpha-synuclein 5'UTR reporter, activators screen; activity score, % (tested at 7.5 µM), hits read low; 7.1% of 300,000 active; in the data active = activity score below about -60%
# Active calls of the source: *.
SMILES,aSyn UTR act
Nc1ccc(NC(=O)NC2CCCCC2)cc1[N+](=O)[O-],-160.8*
Cc1ccnc(NC(=O)c2cnc(Cl)c(Cl)c2)c1,-61.7*
Cc1ccccc1/C=N/Nc1ncnc2nc[nH]c12,-71.2*
CCc1ccc(-n2nc3ccc(NC(=O)c4ccc5c(c4)OCO5)cc3n2)cc1,-65.7*
CCN(CC)CCOC(=O)c1c(C)oc2ccc(OC)cc12,-111.9*
N#Cc1c(N)nc2c(c1N)CC(COc1ccccc1)O2 (stereo unspecified),-130.3*
c1ccc(C2Oc3ccccc3C3CC(c4cccs4)=NN32)cc1 (stereo unspecified),-164.4*
O=C(CSc1nnc(-c2cccnc2)o1)Nc1ccc(Cl)cc1,-62.4*
CC(=O)c1sc(-c2ccccc2)cc1N,-63.2*
Cc1ccc(C)c(NS(=O)(=O)c2ccc(-c3cnc(C4CC4)o3)cc2)c1,93.2
O=C(Nc1ccc(F)c(F)c1)NC1CCCCC1,-86.2*
Cc1ccc(C(=O)Nc2cccc(C(=O)O)c2)cc1,86.9
CC(C)(C)N=Cc1cc(-c2ccccc2)sc1O,-162.0*
O=C(c1cccc(COc2ccc(Cl)cc2Cl)c1)N1CCN(c2ccccn2)CC1,-163.7*
CCCCCOC(=O)NCC(O)c1ccccc1 (stereo unspecified),-127.9*
CCOC(=O)CCn1nc(-c2ccc(Cl)cc2)cc1N,-128.8*
O=C(CSc1nnc(-c2ccccc2Br)o1)N1CCOCC1,-111.0*
CCN(CCn1cccn1)C(=O)c1cc(COc2ccccc2SC)on1,-89.7*
Cc1ccc(C(=O)c2c3ccccc3[n+]([O-])n2[C@@H](C)C(N)=O)cc1,-86.6*
CCn1c(O)c(/C=C2\C=NN=C2c2ccccc2)sc1=S,67.0
COc1ccccc1NC(=O)C(=O)c1cn(CC(=O)N2CCOCC2)c2ccccc12,-118.5*
Cc1cccc(NC(=O)Nc2cc(C)on2)c1,-72.8*
Oc1ccc(-c2nccc(-c3ccc(F)cc3)n2)cc1,-143.9*
O=C(Nc1ccc2c(c1)OCO2)Nc1ccc(Br)cn1,-156.5*
O=C(NCc1ccco1)c1cc(-c2cccc(Cl)c2)on1,-91.6*
SMILES,aSyn UTR act
Nc1nonc1-n1nnc(C(=O)N/N=C/c2ccc(OCc3ccc(F)cc3)cc2)c1COc1ccccc1,-121.6*
COc1ccc(NC(=O)C(=O)c2cn(CC(=O)N3CCCC3)c3ccccc23)c(OC)c1,-86.1*
CO/N=C/C(=N\Nc1ccc(OC)cc1)C(=O)c1ccc(OC)cc1,-71.0*
CC(C)(C)C1CCc2c(sc(NC(=O)c3cccs3)c2C(N)=O)C1 (stereo unspecified),-157.6*
COC(=O)c1c(C)[nH]c(C(=O)/C=C/c2ccccc2Cl)c1C,-301.8*
CCCc1ccc2oc(C(=O)NCCCN3CCOCC3)c(C)c2c1,-95.9*
CCCC(=O)Nc1ccc(NC(=O)c2ccco2)cn1,-93.4*
COc1ccc(CNC(=O)c2c(C)oc3c2C(=O)c2ccccc2C3=O)cc1,102.8
Cc1ccc(C(=O)Nc2ccc(F)cc2)o1,-73.2*
CC(=O)c1sc(Nc2nc3cc4c(cc3s2)OCO4)nc1C,-178.3*
CSc1nc(Cl)cc(Nc2ccc(O)cc2)n1,-78.7*
Cc1cc(N)n2ncc(-c3ccc(F)cc3)c2n1,-104.3*
Cc1cc(C(=O)NCCC2=CCCCC2)ccc1[N+](=O)[O-],-121.1*
C=C[C@@]1(C)CC(=O)[C@]2(O)[C@@]3(C)[C@@H](O)CCC(C)(C)[C@@H]3[C@H](OC(C)=O)[C@H](O)[C@@]2(C)O1,66.4
CCN1CCN(Cc2ccc(NC(=O)Nc3ccccc3OC)cc2)CC1,-140.9*
O=C(/C=C/c1ccccc1Cl)Nc1ccc(Cl)cn1,-118.3*
O=C1Nc2ccc3sc4ccccc4c3c2C1=O,-68.8*
Cc1ccc(-c2nn(-c3ccccc3)cc2C=O)o1,-87.7*
Nc1nonc1-n1nnc(C(=O)N/N=C/c2ccc(OCc3ccccc3)cc2)c1CN1CCCCC1,-111.9*
O=C(c1cccs1)c1coc2ccc(O)cc12,-199.9*
Cc1ccc(NC(=O)N2CCCCCC2)cc1C,-90.2*
C/C(N)=C(/C#N)C(=O)CSc1nnc(Nc2ccccc2C)s1,-77.1*
O=C(Nc1ccc(N2CCCCC2)cc1)c1ccc2c(c1)OCCO2,-86.7*
O=C(CSc1n[nH]c(-c2ccccc2)n1)c1ccccc1,-84.4*
COC(=O)c1cn(CCOc2ccccc2)c2ccccc12,-152.6*
SMILES,aSyn UTR act
CCC(=O)Nc1cnc(NC(=O)c2cccc(F)c2)cc1C,-107.2*
Cc1ccc(NC(=O)CCn2nnc3ccccc32)cc1,-84.2*
COc1ccc2oc3ccc(OC)cc3c(=O)c2c1,-189.5*
Clc1ccc(-c2cnc3n2CCC3)cc1,-103.1*
NC(=O)c1ccccc1NC(=O)COc1ccc2c(c1)OCO2,-87.2*
S=C(NCCc1ccccc1)NN=C1CCCCCC1,-159.2*
CCOc1cccc(C(=O)NC(=S)Nc2ccccc2)c1,-184.2*
CC(=O)n1c(Cl)c(NC(=O)CCl)c2ccccc21,-80.2*
O=C(Nc1ccc(Cl)cn1)C1COc2ccccc2O1 (stereo unspecified),-137.2*
COc1ccc(OCc2cc(C(=O)N(C)Cc3cc(C)no3)no2)c(Cl)c1,-182.3*
CC(=O)N1CCC(=NNC(=O)c2cccs2)CC1,-114.8*
O=C(Nc1nccs1)c1ccc2c(c1)OCO2,-145.8*
Cc1ccc(NC(=S)c2ccc(N(C)C)cc2)cc1,54.9
O=C(COc1ccc(Cl)cc1)Nc1ncccn1,-99.0*
COc1cc2c(cc1NC(=O)COC(=O)[C@@H](NS(=O)(=O)c1cccc(Cl)c1)C(C)C)oc1ccccc12,-103.0*
CC(=O)N1CCN(c2ccc(NC(=O)c3ccco3)cc2)CC1,-82.9*
O=C(NCCc1ccccc1)c1c(F)cccc1F,-115.5*
COc1ccc(N=Cc2nc(-c3ccco3)oc2O)cc1,-111.2*
C/C(=N\NC(=O)COc1ccc(C(C)(C)C)cc1)c1cc2ccccc2o1,-109.3*
O=C(/C=C/Nc1ccc(Br)cc1F)c1ccco1,57.4
N#Cc1cc2c(nc1SCC(=O)Nc1sc3c(c1C#N)CCC3)CCCCCC2,-93.3*
CC(C)(C)c1ccc(N=C2SCC(=O)N2Cc2cccs2)cc1,-71.6*
NC(=O)c1oc2ccccc2c1NC(=O)c1nc2ccccc2s1,-120.7*
Cc1ccc(N(C(=O)c2cc3ccccc3oc2=O)C2C=CS(=O)(=O)C2)cc1 (stereo unspecified),-106.9*
S=C(NCC1CCCO1)Nc1ccc(Cl)c(Cl)c1 (stereo unspecified),-85.7*
SMILES,aSyn UTR act
Cc1csc(NC(=O)c2ccc3c(c2)OCO3)n1,-81.0*
CN(c1ccc(C(=O)Nc2cccc(O)c2)cc1)S(=O)(=O)c1ccccc1,-104.5*
S=C(Nc1ccccc1)Nc1nccs1,-176.5*
Cc1onc(-c2ccccc2Cl)c1C(=O)NCc1ccco1,-80.2*
Cc1ccc(OCCCn2c(CO)nc3ccccc32)cc1,-62.1*
Cc1ccc(NC(=O)c2ccc([N+](=O)[O-])cc2Cl)nc1,-119.2*
O=C(c1cccc([N+](=O)[O-])c1)n1nc(-c2ccccc2)nc1NCc1ccccc1,-68.0*
COc1ccc(-c2cc(C(=O)NC(C)C)no2)cc1,-70.7*
CC(=O)c1ccc(Nc2ncnc3c2oc2ccccc23)cc1,-90.1*
O=C(NNC1=NCCCCC1)Nc1ccc(Cl)cc1,-67.6*
Cc1ccc(C(C)C)c(OCC(=O)Nc2ccc3c(c2)nc(CCN2CCCCC2)n3C)c1,110.3
N#Cc1cc2c([nH]c1=S)CCCCCC2,-71.3*
Cc1ccc(/C=C/C(=O)Nc2ccccc2C(N)=O)cc1,-85.8*
O=C(NC(=S)NCCc1ccccc1)c1ccco1,-79.6*
CC(=O)Oc1ccc2occ(C(=O)c3ccccc3)c2c1,-134.3*
CCNC(=O)c1ccc(CSc2nc3ccccc3s2)cc1,-65.2*
Cc1ccnc(Nc2nc(-c3ccc(O)cc3)cs2)c1,-231.7*
CC(=O)Nc1cccc(NC(=O)C(=O)Nc2ccc3c(c2)N(C(=O)C2CC2)CCC3)c1,-91.7*
